Bioassay records deposited in PubChem by several laboratories.
MEKK3 PB1 HTS = modulators (inhibitors or enhancers) of MEK5 binding to human MEKK3 PB1 domain; Q99759; 290,000 tested, 1.4% active; bead-based flow cytometry, Alexa488-MEK5 binding to MEKK3; actives lie on both sides; 0 = blocked by unlabeled MEK5, 100 = vehicle; AID 1529; binding response (% of control), % at 10 µM;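 active = binding response more than 3 SD above or below the average of its plate-row segment, actives on both sides; inconclusive = wells at one plate position flagged as instrument error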;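 note: Alexa488 bead fluorescence after subtracting the streptavidin-only scavenger bead signal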
ABCB6 inh 2 = inhibitors of human ABC transporter ABCB6; Q9NP58; K562-ABCB6 porphyrin accumulation, flow cytometry, 1 h; hits give low values; fluorescence ratio to DMSO, % at 10 µM; 360,000 tested, 0.19% active; AID 602162;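 active = fluorescence ratio to DMSO below 75%, the collection mean minus 3 SD; inconclusive = too few cells collected in the well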;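 note: signal is porphyrin accumulated inside mitochondria; 100% equals median channel fluorescence of DMSO control wells; lower ratio means ABCB6 inhibition with less porphyrin fluorescence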
Target sequence (Q9NP58 whole entry, looked up): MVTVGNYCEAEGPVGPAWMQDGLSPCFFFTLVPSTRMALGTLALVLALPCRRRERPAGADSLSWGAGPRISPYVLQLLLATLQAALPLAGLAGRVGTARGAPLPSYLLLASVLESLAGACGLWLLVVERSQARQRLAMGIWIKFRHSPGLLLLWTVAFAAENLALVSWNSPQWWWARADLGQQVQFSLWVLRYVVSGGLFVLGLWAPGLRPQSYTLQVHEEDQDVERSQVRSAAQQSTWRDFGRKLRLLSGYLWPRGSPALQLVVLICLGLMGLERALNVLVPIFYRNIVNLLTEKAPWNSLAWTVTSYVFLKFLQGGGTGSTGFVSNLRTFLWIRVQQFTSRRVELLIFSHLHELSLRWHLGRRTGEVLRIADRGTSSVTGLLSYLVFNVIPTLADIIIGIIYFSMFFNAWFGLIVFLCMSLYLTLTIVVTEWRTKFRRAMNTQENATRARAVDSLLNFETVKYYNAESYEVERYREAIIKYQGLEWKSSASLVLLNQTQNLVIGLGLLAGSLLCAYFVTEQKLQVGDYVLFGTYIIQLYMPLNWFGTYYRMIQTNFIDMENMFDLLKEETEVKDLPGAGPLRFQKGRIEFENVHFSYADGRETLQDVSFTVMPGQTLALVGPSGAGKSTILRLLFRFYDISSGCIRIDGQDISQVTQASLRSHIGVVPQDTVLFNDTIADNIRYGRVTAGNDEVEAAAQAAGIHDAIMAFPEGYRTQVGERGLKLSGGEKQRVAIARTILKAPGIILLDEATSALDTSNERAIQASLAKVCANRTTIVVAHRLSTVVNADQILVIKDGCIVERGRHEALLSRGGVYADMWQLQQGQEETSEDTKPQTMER
MEKK2 WT-MEK5 = raises or lowers MEK5 binding to wildtype human MEKK2 PB1 domain; Q9Y2U5; bead flow cytometry, Alexa488-MEK5 binding to MEKK2 WT; actives lie on both sides; binding response (% of control), % at 10 µM; 290,000 tested, 1.1% active; in the data active = binding response below about 67% or above about 130%; inconclusive = no clear call, values can overlap the other calls; inactive = in between
CRFBP-R2 agonist = CRF-BP/CRF-R2 complex agonism; activation, % at 13.2 µM; AID 588473; HEK293 CRF-R2/CRF-BP, calcium dye fluorescence (FLIPR); percent of saturating CRF peptide response; 350,000 tested, 0.46% active;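 active = activation of at least 50%, plus an integration ratio under a set limit after plate pattern correction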;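 note: plate controls were neutral control wells without compound for no effect and CRF at EC100 for full effect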
MEKK2 mut-MEK5 = signal of MEK5 binding to mutant human MEKK2 PB1 domain; bead flow cytometry, Alexa488-MEK5 binding to MEKK2 mutant; percent response, % at 10 µM; 290,000 tested, 0.35% active; AID 1530; in the data active = percent response above about 24%, passing the limit was not always enough
CRFR2-BP antag = CRF-BP/CRF-R2 complex antagonism; HEK293 CRF-R2/CRF-BP, CRF-induced calcium fluorescence; inhibition, % at 11.8 µM; 350,000 tested, 0.59% active; AID 588475;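 active = inhibition of the ligand-induced calcium signal above about 50% at the single tested concentration, limit read from the data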
Numbers without * were called inactive; ? = inconclusive; nt = not tested or not shown; ! = a repeat was not active; [ ] = remark or other dose. An excerpt weighted towards active compounds, which were near 2.9% of everything screened.

SMILES	MEKK3 PB1 HTS	ABCB6 inh 2	MEKK2 WT-MEK5	CRFBP-R2 agonist	MEKK2 mut-MEK5	CRFR2-BP antag
CC(C)OC(=O)c1ccccc1C(=O)c1ccc(N)c([N+](=O)[O-])c1	105.0	99.0	103.0	1.7	-1.0	56.4*
O=C(NCc1ccc(Cl)c(Cl)c1)c1cc(C2CCCCN2C(=O)OCCF)on1 (stereo not drawn)	nt	96.0	nt	nt	nt	nt
Cc1cccc(OCC(=O)NC(=S)NNC(=O)c2ccncc2)c1	102.0	97.0	103.0	-2.4	-3.0	-16.9
Cc1cccc(OCC(=O)N/N=C\c2cccn2C)c1C	102.0	67.0*	97.0	-0.1	2.0	-18.7
CCc1c(C)nc(SCC(=O)N2CCN(c3ccccc3OC)CC2)[nH]c1=O	112.0	89.0	112.0	-4.7	-1.0	57.6*
Cc1ccc(-n2nnnc2SCc2nnc(-c3ccccc3Br)o2)cc1	104.0	99.0	100.0	1.2	-3.0	135.9*
CCOc1ccc(NS(=O)(=O)c2ccc(C(=O)NCC(c3ccco3)N3CCCC3)cc2)cc1 (stereo not drawn)	nt	102.0	nt	63.0*	nt	-42.2
CCOC(=O)NC(Nc1ccc(C)cn1)(C(F)(F)F)C(F)(F)F	110.0	100.0	117.0	2.0	10.0	1.9
O=C(N/N=C\c1c(O)ccc2ccccc12)c1ccc(O)cc1	104.0	97.0	102.0	3.5	2.0	-2.7
O=C(Nc1ccccc1)c1ccc(NCc2ccco2)c(S(=O)(=O)N2CCOCC2)c1	95.0	95.0	97.0	0.9	-4.0	-4.5
CC1=CC(C)(C)n2c(O)c(N=NC(N)=S)c3cccc1c32	146.0*	93.0	108.0	1.2	0.0	9.1
Cc1cc(C)nc(Oc2ccc(Br)cc2)n1	109.0	98.0	110.0	-1.6	15.0	17.0
O=C1CC(c2ccc3c(c2)OCCO3)Oc2ccccc21 (stereo not drawn)	95.0	100.0	102.0	-1.0	-2.0	-6.8
N#Cc1ccsc1NC(=O)c1cccc([N+](=O)[O-])c1	102.0	94.0	94.0	66.0*	-2.0	63.3*
CCOC(=O)c1nnc(-c2ccccc2)nc1N1CC(C)OC(C)C1 (stereo not drawn)	98.0	98.0	100.0	-0.7	-5.0	55.9*
O=C(O)C1OC1(c1ccccc1Cl)c1ccccc1Cl (stereo not drawn)	nt	88.0	nt	-2.5	nt	69.3*
Cc1ccc(C)c(NC(=O)CCC(=O)NN=C2CCCC2)c1	96.0	92.0	98.0	-1.7	-4.0	-14.3
COc1ccc(N2C(=O)CC(Sc3ncccc3C(=O)O)C2=O)cc1 (stereo not drawn)	101.0	100.0	102.0	-0.2	0.0	1.3
Clc1ccc(-c2nc3ccccc3[nH]2)cn1	98.0	103.0	97.0	0.3	0.0	-10.9
O=c1[nH]c2ccc(NC(=S)Nc3ccccc3)cc2[nH]1	98.0	105.0	99.0	-1.2	3.0	-9.5
O=C(COC(=O)COc1ccccc1)Nc1cccnc1Cl	nt	94.0	nt	0.7	nt	-7.6
Cc1ccc(S(=O)(=O)/C(C#N)=C/c2c(Oc3ccc(Cl)cc3)nc3c(C)cccn3c2=O)cc1	93.0	nt	89.0	nt	-3.0	nt
O=C(CCn1nnc2ccccc21)N1CCN(c2ccccc2)CC1	nt	95.0	nt	1.4	nt	94.7*
COc1cc(/C=C2/SC(=O)NC2=O)ccc1OC(=O)c1ccco1	98.0	98.0	91.0	-1.9	-4.0	15.1
O=c1[nH]c(=O)n(-c2ccccc2)c2c1C(C(F)(F)F)(C(F)(F)F)N=C(CCC1CCCCC1)N2	100.0	96.0	94.0	109.5*	-2.0	-53.5
SMILES	MEKK3 PB1 HTS	ABCB6 inh 2	MEKK2 WT-MEK5	CRFBP-R2 agonist	MEKK2 mut-MEK5	CRFR2-BP antag
O=C(C[C@@H]1C/C=C\C[C@H](Cc2ccc(F)cc2)C(=O)OC[C@H]2CCCN2C1=O)N[C@H](CO)Cc1ccccc1	nt	98.0	nt	-1.9	nt	7.5
Fc1ccccc1CNc1nc(-c2cccnc2)nc2ccccc12	104.0	101.0	21.0*[inhibitor]	3.1	31.0*	-25.8
CCN1C(=O)/C(=c2\sc3nc(=O)c(Cc4ccccc4)nn3c2=O)c2ccccc21	123.0	109.0	109.0	-1.1	26.0	-6.5
CC(C)(C)NC(=O)NC(=O)COc1ccc(Br)cc1Br	102.0	89.0	98.0	-2.3	5.0	-22.6
Oc1ccc(C2C=C(c3ccc(F)cc3)Nc3ncnn32)cc1 (stereo not drawn)	94.0	100.0	94.0	40.7	-19.0	-5.5
COc1ccc(CCN(C(=S)Nc2ccccc2)C2CC(=O)N(c3ccccc3)C2=O)cc1 (stereo not drawn)	102.0	98.0	104.0	7.5	-4.0	-28.8
COc1ccccc1N1CCN(S(=O)(=O)CCNC(=O)c2ccccc2Br)CC1	101.0	98.0	103.0	-2.2	4.0	-5.0
Cc1cc(Cl)ccc1OCCCC(=O)Nc1cccnc1	103.0	85.0	106.0	2.9	-2.0	8.2
CCOC(=O)C1(C)CCN1C(=O)c1ccccc1C(F)(F)F (stereo not drawn)	nt	98.0	nt	nt	nt	nt
COC(=O)c1cc(NC(=O)c2cccc(Cl)c2)c(=O)oc1/C=C/Nc1cc(C)cc(C)c1	68.0*[inhibitor]	nt	nt	nt	558.0*	nt
Fc1ccc(Br)cc1C1C=C(c2cccnc2)Nc2ncnn21 (stereo not drawn)	94.0	102.0	93.0	53.3*	-9.0	-13.6
O=C(NCc1cccnc1)Nc1cccc([N+](=O)[O-])c1	105.0	102.0	113.0	-1.4	7.0	0.3
CC1=C(c2ccccc2)C(O)(c2ccccc2)C(C)C1=O (stereo not drawn)	nt	92.0	nt	-4.5	nt	59.1*
O=[N+]([O-])c1cccc(/C=N/Nc2nc(NCc3ccccc3)nc(N3CCOCC3)n2)c1O	99.0	97.0	94.0	68.5*	-8.0	-4.3
O=C(CCCOc1ccc(Cl)cc1)Nc1cccc(C(=O)O)c1	99.0	100.0	95.0	-2.1	-3.0	83.7*
CCCCCCCCCCCCCCCC[n+]1cccc(C(=O)N(CC)CC)c1	76.0	99.0	126.0	104.3*!	9.0	11.6
Cn1c(=O)c(N)c2c3c(c(Br)ccc31)C(=O)c1ccccc1-2	91.0	104.0	66.0	88.8*	-20.0	-56.4
CN(C(=O)c1cccc(C(F)(F)F)c1)C1CCCc2ccccc21 (stereo not drawn)	1.0*[inhibitor]	96.0	0.0*[inhibitor]	0.2	-38.0	-21.6
Fc1ccc(-c2nnc(-c3ccc4ccccc4c3)o2)cc1	nt	98.0	nt	-1.0	nt	-6.7
CCn1cnc2cc(NCc3ccc(OC)cc3)ccc21	96.0	100.0	101.0	0.7	10.0	-40.7
COc1cccc(C2C(C(=O)c3ccc(C)o3)=C(O)C(=O)N2CCN2CCOCC2)c1OC (stereo not drawn)	98.0	98.0	103.0	-1.4	-2.0	123.6*
Nc1ccc(S(=O)(=O)N2CCCC2)cc1Cl	91.0	93.0	90.0	-0.3	-14.0	-1.6
